Results published in PubChem BioAssay (NCATS).
Results filed as inconclusive are left out. Entries that show only a call come without a potency. Active and inactive are the calls of the source. Calls follow the shape of the dose curve; as a rule, active = well fitted curve in the direction sought with a large enough effect; inconclusive = small, poorly fitted or top-dose-only effect, or another doubt; inactive = no such curve, though single readings can be large; an effect the other way counts as inactive or inconclusive.

Experiments:
[1] = qHTS of pediatric cancer cell lines to identify multiple opportunities for drug repurposing: Primary screen for Saos-2 cells (AID 1347097); also: nearly all actives have a fitted effect of over 40% in size
Method in brief: (§1)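 ATP-based luminescence (CellTiter-Glo) quantifies viability after a 48-hour exposure. Compounds are dosed across 8 or 11 final concentrations; DMSO and 2.3 µM bortezomib serve as controls.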

[2] = qHTS of pediatric cancer cell lines to identify multiple opportunities for drug repurposing: Primary screen for NB1643 cells (AID 1347099); also: nearly all actives have a fitted effect of over 50% in size
Method in brief: as §1

[3] = qHTS of pediatric cancer cell lines to identify multiple opportunities for drug repurposing: Primary screen for BT-12 cells (AID 1347101); also: nearly all actives have a fitted effect of over 25% in size
Method in brief: (§2)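 Cells (500-1,000/well) rested 5 h, then received compounds for 48 h; metabolically active cells were measured by CellTiter-Glo luminescence. Final concentrations spanned up to 46 µM (MIPE, 11-point) or 0.59 nM-46 µM (NPC, 8-point) in primary screens, 11-point in follow-ups.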

[4] = qHTS of pediatric cancer cell lines to identify multiple opportunities for drug repurposing: Primary screen for OHS-50 cells (AID 1347103); also: nearly all actives have a fitted effect of over 40% in size
Method in brief: as §2

[5] = qHTS of pediatric cancer cell lines to identify multiple opportunities for drug repurposing: Primary screen for RD cells (AID 1347104); also: nearly all actives have a fitted effect of over 55% in size
Method in brief: as §1

[6] = qHTS of pediatric cancer cell lines to identify multiple opportunities for drug repurposing: Primary screen for U-2 OS cells (AID 1347096); also: nearly all actives have a fitted effect of over 50% in size
Method in brief: as §2

[7] = qHTS of pediatric cancer cell lines to identify multiple opportunities for drug repurposing: Primary screen for Rh18 cells (AID 1347102); also: nearly all actives have a fitted effect of over 65% in size
Method in brief: as §2

[8] = qHTS of pediatric cancer cell lines to identify multiple opportunities for drug repurposing: Primary screen for LAN-5 cells (AID 1347100)
Method in brief: as §2

[9] = qHTS of pediatric cancer cell lines to identify multiple opportunities for drug repurposing: Primary screen for SK-N-SH cells (AID 1347098); also: nearly all actives have a fitted effect of over 65% in size
Method in brief: as §2
Potency is read from the fitted curve at half-maximal effect.

Row | Structure (SMILES) | Potency [1] | Potency [2] | Potency [3] | Potency [4] | Potency [5] | Potency [6] | Potency [7] | Potency [8] | Potency [9]
1 | CCOc1cc2c(c(F)c1OCC)C(=N)N(CC(=O)c1cc(N3CCOCC3)c(OC)c(C(C)(C)C)c1)C2 | 14.8 µM (active) | 4.69 µM (active) | 27.3 µM (active) | 21.7 µM (active) | 16.6 µM (active) | – | – | – | –
2 | C[N+](C)([O-])CCNc1ccc(NCC[N+](C)(C)[O-])c2c1C(=O)c1c(O)ccc(O)c1C2=O | inactive | – | inactive | inactive | – | inactive | inactive | – | –
3 | CC(=CC(=O)Nc1ccccc1C(=O)O)c1ccc2ccccc2c1 | – | – | inactive | – | – | inactive | inactive | inactive | –
4 | CCN(CC)CCCCNc1ncc2c(n1)N(C)C(=O)N(c1c(Cl)c(OC)cc(OC)c1Cl)C2 | inactive | 16.6 µM (active) | 17.2 µM (active) | 19.3 µM (active) | 18.7 µM (active) | – | 11.8 µM (active) | 20.9 µM (active) | –
5 | Cc1cc(C(=O)NOCCO)c(Nc2ccc(I)cc2F)n(C)c1=O | inactive | – | – | – | – | – | inactive | – | 2.15 µM (active)
6 | CC(C)n1cnc2c(NCCc3ccc(O)cc3)nc(-c3csc4ccccc34)nc21 | 14.8 µM (active) | 3.32 µM (active) | – | – | 11.8 µM (active) | inactive | – | – | 4.29 µM (active)
7 | N#Cc1ccc(COC[C@H]2O[C@@H](n3c(NCc4ccc(Cl)c(Cl)c4)nc4c(N)ncnc43)[C@@H](O)[C@@H]2O)cc1 | inactive | 18.7 µM (active) | – | 6.85 µM (active) | – | inactive | – | 16.6 µM (active) | 19.2 µM (active)
8 | C[C@]12C=CC(=O)N[C@@H]1CC[C@H]1[C@H]3CC[C@@H](C(=O)Nc4cc(C(F)(F)F)ccc4C(F)(F)F)[C@@]3(C)CC[C@@H]12 | 16.6 µM (active) | – | inactive | – | inactive | – | inactive | inactive | inactive
9 | CC(Cc1ccc(O)c(O)c1)(NN)C(=O)O (centres undefined) | inactive | – | inactive | inactive | – | inactive | inactive | – | inactive
10 | Cc1coc2c1C(=O)C(=O)c1c-2ccc2c(C)cccc12 | – | inactive | – | inactive | – | inactive | – | inactive | inactive
11 | COc1cc2ncnc(Nc3cccc(Br)c3)c2cc1OC | 29.6 µM (active) | 7.43 µM (active) | – | 15.3 µM (active) | 0.935 µM (active) | – | – | – | –
12 | OCCNC1CCCc2c1[nH]c1ccc(-c3ccccc3)cc21 (centres undefined) | 18.7 µM (active) | inactive | 30.6 µM (active) | 24.3 µM (active) | 33.2 µM (active) | – | 20.9 µM (active) | 26.4 µM (active) | –
13 | COc1cccc2c1C(=O)c1c(O)c3c(c(O)c1C2=O)C[C@@](O)(C(C)=O)C[C@H]3O[C@H]1C[C@H](N)[C@H](O)[C@H](C)O1 | 0.264 µM (active) | – | 0.0769 µM (active) | 0.344 µM (active) | 0.0743 µM (active) | 0.118 µM (active) | – | – | 0.121 µM (active)
14 | C=CC(=O)Nc1cc(NC(=O)c2ccc(C)c(NC(=O)c3ccno3)c2)cc(C(F)(F)F)c1 | 18.7 µM (active) | 18.7 µM (active) | – | – | 33.2 µM (active) | – | – | 16.6 µM (active) | 24.1 µM (active)
15 | C[C@@H](NCc1cc2ccccc2[nH]1)c1cccc2ccccc12 | inactive | inactive | inactive | inactive | inactive | inactive | inactive | inactive | –
16 | N#CC(=C(N)Sc1ccc(N)cc1)c1ccccc1C(F)(F)F | – | inactive | – | – | – | – | inactive | – | –
17 | CC(=O)C1=C(O)C=C2Oc3c(C(C)=O)c(O)c(C)c(O)c3C2(C)C1=O (centres undefined) | 1.48 µM (active) | – | 1.72 µM (active) | 1.72 µM (active) | – | inactive | inactive | – | inactive
18 | N#CC(=C(O)c1ccc(Cl)cc1Cl)c1nc2cc(Cl)ccc2c(=O)[nH]1 | – | 20.9 µM (active) | inactive | inactive | inactive | inactive | inactive | inactive | inactive
19 | C=C(C)[C@@H]1CC[C@]2(C(=O)O)CC[C@]3(C)[C@H](CC[C@@H]4[C@@]5(C)CC[C@H](O)C(C)(C)[C@@H]5CC[C@]43C)[C@@H]12 | 18.7 µM (active) | inactive | inactive | – | inactive | – | inactive | inactive | inactive
20 | COc1cc(C[C@@H](CO)[C@H](CO)Cc2ccc(O)c(OC)c2)ccc1O | 5.9 µM (active) | – | 10.9 µM (active) | 9.68 µM (active) | 0.526 µM (active) | – | 4.18 µM (active) | 2.35 µM (active) | 1.71 µM (active)

Row | Structure (SMILES) | Potency [1] | Potency [2] | Potency [3] | Potency [4] | Potency [5] | Potency [6] | Potency [7] | Potency [8] | Potency [9]
21 | CCCCCN=C(N)NN=Cc1c[nH]c2ccc(OC)cc12 | – | – | – | 9.68 µM (active) | 18.7 µM (active) | – | – | – | inactive
22 | CC(=O)O[C@@]12CO[C@H]1C[C@H](O)[C@@]1(C)C(=O)[C@H](O)C3=C(C)[C@@H](OC(=O)C(O)[C@@H](NC(=O)OC(C)(C)C)c4ccccc4)C[C@@](O)([C@@H](OC(=O)c4ccccc4)[C@@H]21)C3(C)C (some centres undefined) | – | – | – | 0.001 µM (active) | – | inactive | inactive | – | inactive
23 | CCOC(=O)[C@@H](N)Cc1ccc(-c2cc(O[C@H](c3ccc(Cl)cc3-n3ccc(C)n3)C(F)(F)F)nc(N)n2)cc1 | 18.7 µM (active) | – | 30.6 µM (active) | 24.3 µM (active) | – | – | 23.5 µM (active) | – | inactive
24 | CC1(C)O[C@@H]2C[C@H]3[C@@H]4CCC5=CC(=O)C=C[C@]5(C)[C@@H]4[C@@H](O)C[C@]3(C)[C@]2(C(=O)CO)O1 | – | – | inactive | inactive | – | inactive | inactive | inactive | –
25 | CCCCCCCCCCCCc1ccc(S(=O)(=O)Nc2nncs2)cc1 | 18.7 µM (active) | inactive | inactive | – | inactive | – | inactive | inactive | –
26 | CC(C=CC=C(C)C=CC1=C(C)CCCC1(C)C)=CC=CC=C(C)C=CC=C(C)C=CC1=C(C)CCCC1(C)C | – | – | inactive | – | 29.6 µM (active) | inactive | inactive | – | –
27 | c1ccc2c(Oc3nc(Nc4ccc(N5CCOCC5)cc4)c4ncn(C5CCCCC5)c4n3)cccc2c1 | inactive | inactive | – | – | inactive | – | inactive | inactive | inactive
28 | O=C(Nc1cccc(Nc2ncc(Br)c(NCCc3cnc[nH]3)n2)c1)N1CCCC1 | 1.05 µM (active) | – | 19.3 µM (active) | 17.2 µM (active) | 16.6 µM (active) | – | 9.35 µM (active) | 0.118 µM (active) | –
29 | Cc1cncc2cccc(S(=O)(=O)N3CCCN(C(=O)CN)C[C@@H]3C)c12 | 2.35 µM (active) | inactive | – | inactive | inactive | inactive | inactive | 1.48 µM (active) | –
30 | C[C@H](NC(=O)[C@@H](O)c1cc(F)cc(F)c1)C(=O)N[C@@H]1C(=O)N(C)c2ccccc2-c2ccccc21 | – | – | inactive | inactive | – | inactive | inactive | inactive | –
31 | C=Cc1c(C)c2cc3nc(cc4[nH]c(cc5nc(cc1[nH]2)C(C)=C5CCC(=O)O)c(CCC(=O)OC)c4C)[C@@]1(C)C3=CC=C(C(=O)OC)[C@H]1C(=O)OC | 4.69 µM (active) | – | 0.344 µM (active) | 0.769 µM (active) | 0.105 µM (active) | 0.372 µM (active) | – | 0.0526 µM (active) | 0.121 µM (active)
32 | O=C(NC1CC1)c1cccc(-c2ccc3c(NC(=O)C4CC4)n[nH]c3c2)c1 | 2.96 µM (active) | 0.935 µM (active) | 3.85 µM (active) | 3.85 µM (active) | 0.935 µM (active) | – | 2.96 µM (active) | 2.09 µM (active) | 1.71 µM (active)
33 | Cc1cnn(C)c1C(=O)Nc1cc(Nc2ccc3c(C=Cc4ccccn4)n[nH]c3c2)ccc1F | 20.9 µM (active) | 14.8 µM (active) | 10.9 µM (active) | 38.5 µM (active) | 18.7 µM (active) | – | – | 14.8 µM (active) | –
34 | CC1(C)CC(O)CC(C)(C)N1[O] | inactive | inactive | inactive | – | inactive | inactive | inactive | inactive | –
35 | COC(=O)C=CC(=O)OC | inactive | 7.43 µM (active) | inactive | – | – | inactive | inactive | inactive | –
36 | O=c1[nH]c(=O)n([C@H]2C[C@@H](O)[C@@H](CO)O2)cc1F | 5.9 µM (active) | 14.8 µM (active) | 6.11 µM (active) | – | 16.6 µM (active) | 18.7 µM (active) | – | 1.32 µM (active) | inactive
37 | CCCCCCCN(CC)CCCC(O)c1ccc(NS(C)(=O)=O)cc1 (centres undefined) | – | – | inactive | – | inactive | inactive | inactive | – | inactive
38 | COC(=O)C1C2CC3c4[nH]c5cc(OC)ccc5c4CCN3CC2CC(OC(=O)c2cc(OC)c(OC)c(OC)c2)C1OC (centres undefined) | 18.7 µM (active) | – | – | 27.3 µM (active) | – | – | – | inactive | –
39 | O=C(Nc1ccc(Oc2ccnc3[nH]ccc23)c(F)c1)c1cccn(-c2ccc(F)cc2)c1=O | 20.9 µM (active) | inactive | inactive | – | inactive | inactive | inactive | inactive | –
